This note sets out measurements from PubChem BioAssay (Tox21).

The structures appear in SMILES notation. Where “and” joins values, the source holds several entries; their conditions need not be identical. Equal entries are not always repeated. Inconclusive results are not listed. Calls of active or inactive are those of the source. Calls come from the whole dose curve; as a rule, active = well fitted inhibition curve with a large enough effect in the repeat runs; inconclusive = weak or mixed curves, or effect the other way; inactive = no such curve, though single readings can be large or run the other way.
% is set by controls: 0 for no effect and ±100 for the full control effect; potency is the fitted concentration of half-maximal effect.

The nature of this assay: qHTS assay to identify small molecule antagonists of the retinoic acid receptor (RAR) signaling pathway (AID 1159552; note: nearly all actives have a fitted effect of over 50% in size). The note with it: C3RL4 RARE luciferase reporter, retinol-stimulated, 6 h; series mostly up to 92.4 µM; activity, negative = inhibition: at the top concentration. An excerpt:
National Center for Advancing Translational Sciences [NCATS]
NIH Chemical Genomics Center [NCGC]
U.S. Environmental Protection Agency [EPA]
National Institutes of Environmental Health Sciences [NIEHS]
National Toxicology Program [NTP]
U.S. Food and Drug Administration [FDA]
All-trans Retinoic acid (atRA) is the potent natural metabolite of retinol and plays an important role in normal embryonic development and maintenance of cellular phenotype in adult animals. atRA is the activating ligand for the retinoic acid receptors (RARs) which form heterodimers with retinoid X receptors (RXRs) on the retinoic acid response element (RARE). Through activation of the RAR/RXRs nuclear receptors, atRA regulates the transcription of a large number of protein-coding genes and regulatory RNAs. Intracellular levels of atRA are controlled by the retinol signaling pathway (RSP) that regulates the biosynthesis and catabolism of atRA to maintain physiological levels. Chemicals that interfere with the RSP can cause abnormal intracellular levels of atRA and therefore are potential developmental toxicants. To assess compounds for the potential adverse effect on embryonic development through interfering with retinol signaling, a cell-based RARE luciferase reporter gene assay was used. C3RL4 cell line (OARSA/CFSAN/FDA, Laurel, MD) was used to screen Tox21 10K compound library for identifying inhibitors of the RSP.
Tox21 Assay Protocol Summary:
C3RL4 cells were seeded at 1,000/well in 4 uL of assay medium into white solid 1,536-well tissue culture plates (Greiner Bio-One North America Inc. Monroe, NC) using a Multidrop Combi (Thermo Scientific, Waltham, MA) dispenser. After incubation at 37 C and 5% CO2 for an overnight, 23 nL of compounds dissolved in DMSO, positive control or DMSO only were transferred by a Pintool station (Kalypsys, San Diego, CA). One ul of 1 uM (final concentration) of Retinol was added right after the compound addition by using a Flying Reagent Dispenser (FRD) (Aurora Discovery, San Diego, CA). After 6 hr incubation at 37 C and 5% CO2, 5 uL of Amplite Luciferase reagent (AAT Bioquest Inc. Sunnyvale, CA) was added to each assay plate using an FRD. Luminescence was quantified on a ViewLux plate reader (PerkinElmer, Waltham, MA) after 30 min incubation at room temperature.
Regarding `CCCCCCCCCCO[C@@H]1O[C@H](CO)[C@@H](O)[C@H](O)[C@H]1O`, the “activity, negative = inhibition” value is 5.89% (inactive).

With `O=C(O)c1nc(Cl)c(Cl)c(Cl)c1Cl`, the “activity, negative = inhibition” value is 1.65% (inactive).

As to `COc1cccc(N(C)C(=S)Oc2ccc3c(c2)CCCC3)n1`, the “activity, negative = inhibition” value was 0.581% [at 42.5 µM] (inactive).

For `COc1cc2nc(Cl)nc(N)c2cc1OC`, the “activity, negative = inhibition” value is -20% [at 42.5 µM] (inactive).

Turning to `COCCCN1CCC(NC(=O)c2cc(Cl)c(N)c3c2OCC3)CC1`, the “activity, negative = inhibition” value was -7.83% [at 42.5 µM] (inactive).

Consider `O=C(Nc1ccccc1)c1ccccc1O`, for which the “activity, negative = inhibition” value was 54.6% (inactive).

For `Cc1ccc(N=Nc2c(O)c(C(=O)O)cc3ccccc23)c(S(=O)(=O)O)c1`, the “activity, negative = inhibition” value is 1.4% [at 42.5 µM] (inactive).

Take `C=CC(=O)OCCOCCOC(=O)C=C`: the Potency is 48.8 µM (active).

With `COc1cc2nc(N(C)CCCNC(=O)C3CCCO3)nc(N)c2cc1OC` (stereo not given), the “activity, negative = inhibition” value is 7.24% [at 42.5 µM] (inactive).

Consider `CC1(c2ccccc2)OC(C(=O)O)=CC1=O` (stereo not given), for which the “activity, negative = inhibition” value is 7.85% [at 42.5 µM] (inactive).

On to `O=C(OCCc1ccccc1)c1ccccc1`, for which the “activity, negative = inhibition” value was 97.3% (inactive).

On to `CCOc1ccc(N)c([N+](=O)[O-])c1`, for which the “activity, negative = inhibition” value is 26.4% (inactive).

On to `OCc1cc(C(O)CNCCCCCCOCCCCc2ccccc2)ccc1O` (stereo not given), for which the “activity, negative = inhibition” value is -22.5% [at 42.5 µM] (inactive).

Consider `Cc1ccc(C(C)OC(=O)C2(C)CCC(C(=O)O)C2(C)C)cc1` (stereo not given), for which the “activity, negative = inhibition” value was 12.5% [at 42.5 µM] (inactive).

On to `c1ccc(CNCCNCc2ccccc2)cc1`, for which the “activity, negative = inhibition” value was -12.9% [at 42.5 µM] (inactive).

Take `CC(C)=CCC/C(C)=C/CC/C(C)=C/CO`: the Potency is 68.6 µM (active).

`C=CCOc1ccccc1OCC(O)CNC(C)C` (stereo not given): the “activity, negative = inhibition” value was 1.17% [at 42.5 µM] (inactive).

With `CC(COCCO)OCCO` (stereo not given), the “activity, negative = inhibition” value is -3.08% (inactive).

Regarding `CCO[Si](CCCCl)(OCC)OCC`, the “activity, negative = inhibition” value is -1.86% (inactive).

Take `CCCCc1ncc(/C=C(\Cc2cccs2)C(=O)O)n1Cc1ccc(C(=O)O)cc1`: the “activity, negative = inhibition” value was 0.061% [at 42.5 µM] (inactive).

`Cc1ccccc1S(=O)(=O)O`: the “activity, negative = inhibition” value is 9.78% (inactive).

Take `CCOC(=O)C(=O)CCc1ccccc1`: the “activity, negative = inhibition” value was 1.48% [at 42.5 µM] (inactive).

Take `ClCCOCCOCCCl`: the “activity, negative = inhibition” value is 28.8% (inactive).

As to `O=C(Cl)c1cc(C(=O)Cl)cc(C(=O)Cl)c1`, the “activity, negative = inhibition” value is 77.3% (inactive).

Take `CCO[C@H](Cc1ccc(OCCc2ccc(OS(C)(=O)=O)cc2)cc1)C(=O)O`: the “activity, negative = inhibition” value is 1.66% [at 42.5 µM] (inactive).

As for `COC(C)(C)CCO`, the “activity, negative = inhibition” value was 7.27% (inactive).

Take `CCCCCCCC/C=C\CCCCCCCC(=O)OCC`: the “activity, negative = inhibition” value was -17.5% (inactive).

Take `C#C[C@]1(O)CC[C@H]2[C@@H]3CCc4cc(OC5CCCC5)ccc4[C@H]3CC[C@@]21C`: the “activity, negative = inhibition” value is -13.9% [at 42.5 µM] (inactive).

In the case of `O=S(c1cc(Cl)cc(Cl)c1O)c1cc(Cl)cc(Cl)c1O`, the “activity, negative = inhibition” value is -14.1% [at 42.5 µM] (inactive).

Turning to `O=C(O)C(S)C(S)C(=O)O` (stereo not given), the “activity, negative = inhibition” value was 2% [at 42.5 µM] (inactive).

In the case of `C=C(C)C(=O)OCCOCC`, the “activity, negative = inhibition” value is -18.2% (inactive).

Turning to `C=CC(=O)OCCOCCOCCOCCOC(=O)C=C`, the Potency is 48.8 µM (active) and 42.9 µM (active).

For `CC1OC(=O)C(C)OC1=O` (stereo not given), the “activity, negative = inhibition” value was -7.11% (inactive).

Consider `CN(Cc1ccc(C(C)(C)C)cc1)Cc1cccc2ccccc12`, for which the “activity, negative = inhibition” value was -11.8% [at 42.5 µM] (inactive).

As for `Cc1oc(-c2ccccc2)nc1CCOc1cccc2c1ccn2CCC(=O)O`, the “activity, negative = inhibition” value is 1.58% (inactive).

Take `COc1cc(C(=O)OCCCN2CCCN(CCCOC(=O)c3cc(OC)c(OC)c(OC)c3)CC2)cc(OC)c1OC`: the Potency is 13.3 µM (active).

As for `CC(=O)OC[C@H]1O[C@@H](n2ncc(=O)[nH]c2=O)[C@H](OC(C)=O)[C@@H]1OC(C)=O`, the “activity, negative = inhibition” value is -1.58% [at 42.5 µM] (inactive).

With `Cc1ncc(CO)c(C=O)c1O`, the “activity, negative = inhibition” value was 6.96% [at 42.5 µM] (inactive).

Turning to `C[C@H](CCC(=O)O)[C@H]1CC[C@H]2[C@@H]3CC[C@@H]4C[C@H](O)CC[C@]4(C)[C@H]3C[C@H](O)[C@]12C`, the “activity, negative = inhibition” value was -0.786% (inactive).

For `CCCCCCCCCCCc1ccccc1`, the “activity, negative = inhibition” value was -2.76% (inactive).
